A short description of experiment [1]: rapamycin-like changes in RPL19A-GFP expression – cell-based, S. cerevisiae, multiplex flow cytometry, primary screen (AID 1862; in the data active means percent of DMSO control GFP below about 86%;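 further: lower values mimic rapamycin by blocking the RPL19A rise seen in DMSO cells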). The following applies: S. cerevisiae RPL19A-GFP strain, flow cytometry fluorescence, 3 h; at 10 µM; stronger effect = lower value. In general terms: Flow cytometry measures light scatter and fluorescence of single cells or particles in a stream.

Experiment [2] in a line: TOR pathway GLN3 branch reporter MEP2-GFP changes – S. cerevisiae, multiplex flow cytometry, primary screen (AID 1867;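 active means GFP response, as percent of the DMSO control, above the screen-wide mean plus 3 SD, about 139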;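 further: median GFP channel fluorescence of barcode-gated MEP2-GFP cells measured by flow cytometry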). The following applies: S. cerevisiae MEP2-GFP strain, 3 h, at 10 µM, stronger effect = higher value, 100% means same as DMSO wells.
A short description of experiment [3]: TOR pathway RTG branch CIT2 reporter changes – S. cerevisiae, GFP fusion, multiplex flow cytometry, primary screen (AID 1870;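 active means percent response above a set limit, the screen-wide mean plus 3 SD, cut at about 130% in these data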;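 further: barcoded CIT2-GFP strain pooled with four other GFP strains with rapamycin as positive control; median GFP fluorescence per well over plate mean of DMSO wells so 100% = DMSO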). The following applies: S. cerevisiae CIT2-GFP expression, 3 h, at 10 µM, stronger effect = higher value.
Experiment [4] is described as follows: TOR pathway LAP4-GFP level changes – S. cerevisiae, multiplex flow cytometry, primary screen (AID 1873;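 active means GFP signal, as percent of the solvent control, above the screen mean plus 3 SD, about 149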). The following applies: S. cerevisiae LAP4-GFP expression, 3 h, at 10 µM, stronger effect = higher value.
Experiment [5] can be described thus: yeast AGP1-GFP level changes, GLN3 branch – cell-based, multiplex flow cytometry, S. cerevisiae, primary screen (AID 1887;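 active means GFP signal above the screen-wide mean plus 3 SD, that is over about 124.5% of the solvent control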;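 further: AGP1-GFP fusion strain of S. cerevisiae within a five-strain barcoded multiplex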). Particulars: 3 h, at 10 µM, stronger effect = higher value.
Experiment [6] in a line: reduced mouse 2C T cell binding to pMHC/ICAM-1 vesicles – MLPCN validation set, flow cytometry, LFA-1/ICAM-1 modulator project, pilot screen (AID 2523;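 active means response below a set limit, under 55% cells CD8-positive and vesicle-bound, and CD8 cells' 90th-percentile brightness under 279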;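 on vesicle binding response: mean PE anti-B7-1 fluorescence of CD8+ cells relative to row control; 100% = QL9-loaded vesicles with DMSO vehicle in the same plate row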). The following applies: 2C mouse CD8+ T cells, at 7 µM, stronger effect = lower value; double positive events: measured here: CD8+/vesicle+ event percentage.
The target in experiment [7] is Integrin beta-1 (Homo sapiens) + Integrin alpha-4 (Homo sapiens) (UniProt P13612+P05556). In words: alpha4beta1 integrin LIBS antibody binding reduction – U937 cells, HUTS-21 mAb, flow cytometry, validation set, VLA-4 allosteric modulator project, pilot screen (AID 2674;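 active means inhibition above 50%, about 3 SD of the validation set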;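 further: antibody binding induced by the VLA-4 ligand LDV present at three times its Kd; 0% = LDV ligand with antibody and no compound and 100% = antibody without LDV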). The following applies: HUTS-21 LIBS mAb binding, at 6.7 µM, stronger effect = higher value, binding induced by LDV ligand.

Experiment [8] can be described thus: calorie-restriction mimetic ROS inhibitors, yeast – validation compound set, pilot screen (AID 2706;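 active means superoxide response below 65% of plate, a cut near 3 SD across the whole screen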;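 further: yeast exposed to compound for one week at 30 degrees C before staining; 100% = mean of all compound wells on the same plate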). Particulars: S. cerevisiae aging, superoxide DHE fluorescence; at 10 µM; stronger effect = lower value.
The target in experiment [9] is Beta-adrenergic receptor kinase 1 (Homo sapiens) (UniProt P25098). In words: GRK2 binders displacing RNA aptamer, biochemical, validation, human GRK2, bead flow cytometry (AID 488806). Particulars: bead-bound GRK2, FAM-aptamer displacement, at 10 µM, stronger effect = higher value.
The target in experiment [10] is Beta-2 adrenergic receptor (Homo sapiens) (UniProt P07550). In words: agonist-induced loss of surface beta2AR – cell-based, FAP fluorogen, flow cytometry, validation set, pilot screen (AID 504459;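 active means percent response above 42, roughly 3 SD of non-fluorescent test compounds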;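 further: agonist-driven loss of surface beta2AR via internalization measured by FAP dye flow cytometry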). The following applies: Am2.2-beta2AR cells, at 10 µM, stronger effect = higher value.
Experiment [11] has as its target AP-2 complex subunit beta (Homo sapiens) (UniProt P63010). The experiment is described as follows: beta-arrestin/AP2 interaction blockers – biochemical, validation set, GST-AP2 beads, flow cytometry, pilot screen (AID 504541;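 active means inhibition above 54%, about 3 SD of non-fluorescent compounds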;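 further: AP2 carries R879A mutation and is captured from E. coli lysate; bead-bound FITC arrestin peptide fluorescence measuring arrestin peptide binding to AP2; 0% = DMSO wells and 100% = excess unlabeled arrestin peptide control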). Particulars: FITC arrestin peptide, at 10 µM, stronger effect = higher value, AP2 beta2 appendage fragment, R879A mutant.
The nature of experiment [12]: cytosolic pH regulators acting via V-ATPase – S. cerevisiae, pHLuorin, HTS validation (AID 504600; in the data active means response above about 15%;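 further: plate controls were DMSO for no effect and reference compound for full effect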). Particulars: V-ATPase proton transport, at 10 µM, stronger effect = higher value.
In experiment [13] the test system is anti-desmoglein-3 scFv antibody binding to human DSG3. In words: blockers of pathogenic pemphigus antibody–desmoglein-3 binding – biochemical, validation compound set, bead-based, flow cytometry, pilot screen (AID 588368;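 active means binding below the plate cutoff, the plate median minus 3 SD, with a reading above zero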;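 further: signal is the median channel fluorescence of bead-bound GFP antibody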). Particulars: Protein G beads, DSG3-Fc, scFv-GFP binding, at 10 µM, stronger effect = lower value.
Experiment [14] can be described thus: Nile Red efflux blockade in pump-expressing yeast – validation compound set, multiplex, phenotypic, pilot screen (AID 588506;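 active means efflux inhibition above 0.42, the validation set average plus 4 SD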;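 further: Nile Red retained in cells so higher fluorescence means more efflux inhibition; 0 = negative control wells and 1 = enniatin B 25 µM full block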). Particulars: S. cerevisiae pump-expressing triplex, Nile Red efflux flow cytometry; at 10 µM; stronger effect = higher value; the pumps come from Candida albicans.
Experiment [15] addresses ATP-binding cassette sub-family B member 6 (Homo sapiens) (UniProt Q9NP58). The experiment is described as follows: blockers of ABCB6-driven porphyrin uptake – K562-ABCB6 cells, flow cytometry, validation set, pilot screen (AID 588550;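 active means inhibition above the screen-wide mean plus 3 SD, about 51%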;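 further: 0% = DMSO wells and 100% = benzethonium chloride 70 µM positive control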). Particulars: K562-ABCB6 porphyrin accumulation, 1 h, at 10 µM, stronger effect = higher value.
The nature of experiment [16]: AML differentiation inducers, ER-HoxA9 marrow cells – cell-based, GFP/MAC1 double positive, flow cytometry, validation set, primary screen (AID 588685;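 active means differentiation response of at least 50%, scaled between solvent and reference control, from cells with both markers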;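 further: compound exposure lasts four days before antibody staining and flow analysis; 0% = DMSO wells and 100% = 5 µM fulvestrant positive control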). Particulars: stronger effect = higher value, normalized: vehicle 0, fulvestrant 100.

Results filed as inconclusive are left out. Calls of active or inactive are those of the source.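 How the source made its calls, unless noted: active means aptamer binding inhibition above 30%, about 3 SD of noise from non-fluorescent compounds; inactive means inhibition at or below 30%.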

Sequence of Beta-2 adrenergic receptor (Homo sapiens) (P07550 whole entry, looked up): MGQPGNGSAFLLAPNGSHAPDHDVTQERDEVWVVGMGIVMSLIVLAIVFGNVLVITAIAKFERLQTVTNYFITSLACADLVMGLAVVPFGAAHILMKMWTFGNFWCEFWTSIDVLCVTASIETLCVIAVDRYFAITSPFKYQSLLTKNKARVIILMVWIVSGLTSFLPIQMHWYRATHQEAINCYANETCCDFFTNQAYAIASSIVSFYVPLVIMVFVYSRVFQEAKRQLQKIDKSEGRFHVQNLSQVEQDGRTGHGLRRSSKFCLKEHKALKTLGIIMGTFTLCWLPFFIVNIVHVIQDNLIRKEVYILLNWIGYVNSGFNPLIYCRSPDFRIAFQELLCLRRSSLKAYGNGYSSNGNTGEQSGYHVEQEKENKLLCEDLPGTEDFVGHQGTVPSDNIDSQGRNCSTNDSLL
Sequence of ATP-binding cassette sub-family B member 6 (Homo sapiens) (Q9NP58 whole entry, looked up): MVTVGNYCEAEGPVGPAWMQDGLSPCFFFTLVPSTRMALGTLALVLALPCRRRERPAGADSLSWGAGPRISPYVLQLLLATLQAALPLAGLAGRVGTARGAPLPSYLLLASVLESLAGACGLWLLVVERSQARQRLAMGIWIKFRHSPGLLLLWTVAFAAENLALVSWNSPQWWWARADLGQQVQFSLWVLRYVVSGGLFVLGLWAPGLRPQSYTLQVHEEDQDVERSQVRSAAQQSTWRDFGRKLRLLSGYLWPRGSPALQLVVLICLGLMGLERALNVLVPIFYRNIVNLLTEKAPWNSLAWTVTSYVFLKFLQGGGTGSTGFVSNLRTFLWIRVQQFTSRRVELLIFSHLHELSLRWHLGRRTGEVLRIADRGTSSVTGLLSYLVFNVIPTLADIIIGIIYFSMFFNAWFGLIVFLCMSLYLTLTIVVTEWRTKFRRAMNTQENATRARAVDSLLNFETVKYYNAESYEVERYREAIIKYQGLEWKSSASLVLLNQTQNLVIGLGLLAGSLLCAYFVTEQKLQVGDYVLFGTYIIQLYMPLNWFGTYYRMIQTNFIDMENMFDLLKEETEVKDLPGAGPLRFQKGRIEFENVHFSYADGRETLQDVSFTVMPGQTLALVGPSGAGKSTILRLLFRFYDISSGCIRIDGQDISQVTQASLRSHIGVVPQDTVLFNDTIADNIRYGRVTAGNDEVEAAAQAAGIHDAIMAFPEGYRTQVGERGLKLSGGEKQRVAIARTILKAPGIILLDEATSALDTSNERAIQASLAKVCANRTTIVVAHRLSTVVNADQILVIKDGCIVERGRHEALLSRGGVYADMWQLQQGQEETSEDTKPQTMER
Sequence of Beta-adrenergic receptor kinase 1 (Homo sapiens) (P25098 whole entry, looked up): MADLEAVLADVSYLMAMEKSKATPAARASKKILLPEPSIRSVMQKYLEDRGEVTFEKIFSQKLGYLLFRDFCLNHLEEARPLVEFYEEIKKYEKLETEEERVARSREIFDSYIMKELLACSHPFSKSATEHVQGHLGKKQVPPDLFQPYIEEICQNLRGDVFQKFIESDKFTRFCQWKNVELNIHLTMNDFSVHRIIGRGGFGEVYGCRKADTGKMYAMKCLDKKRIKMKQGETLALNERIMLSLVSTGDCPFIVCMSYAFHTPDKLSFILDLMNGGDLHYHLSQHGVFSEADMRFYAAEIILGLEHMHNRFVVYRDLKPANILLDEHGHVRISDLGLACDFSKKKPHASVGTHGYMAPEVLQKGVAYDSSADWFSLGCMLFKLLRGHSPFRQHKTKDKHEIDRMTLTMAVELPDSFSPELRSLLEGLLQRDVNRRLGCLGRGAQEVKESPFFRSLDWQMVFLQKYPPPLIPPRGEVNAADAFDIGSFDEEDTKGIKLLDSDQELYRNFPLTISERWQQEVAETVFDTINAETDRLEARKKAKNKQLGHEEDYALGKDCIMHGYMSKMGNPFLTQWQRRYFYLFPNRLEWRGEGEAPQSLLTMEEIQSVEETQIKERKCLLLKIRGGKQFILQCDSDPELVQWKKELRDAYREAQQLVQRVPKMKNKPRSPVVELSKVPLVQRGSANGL
Sequence of Integrin beta-1 (Homo sapiens) + Integrin alpha-4 (Homo sapiens) (P05556 whole entry, looked up): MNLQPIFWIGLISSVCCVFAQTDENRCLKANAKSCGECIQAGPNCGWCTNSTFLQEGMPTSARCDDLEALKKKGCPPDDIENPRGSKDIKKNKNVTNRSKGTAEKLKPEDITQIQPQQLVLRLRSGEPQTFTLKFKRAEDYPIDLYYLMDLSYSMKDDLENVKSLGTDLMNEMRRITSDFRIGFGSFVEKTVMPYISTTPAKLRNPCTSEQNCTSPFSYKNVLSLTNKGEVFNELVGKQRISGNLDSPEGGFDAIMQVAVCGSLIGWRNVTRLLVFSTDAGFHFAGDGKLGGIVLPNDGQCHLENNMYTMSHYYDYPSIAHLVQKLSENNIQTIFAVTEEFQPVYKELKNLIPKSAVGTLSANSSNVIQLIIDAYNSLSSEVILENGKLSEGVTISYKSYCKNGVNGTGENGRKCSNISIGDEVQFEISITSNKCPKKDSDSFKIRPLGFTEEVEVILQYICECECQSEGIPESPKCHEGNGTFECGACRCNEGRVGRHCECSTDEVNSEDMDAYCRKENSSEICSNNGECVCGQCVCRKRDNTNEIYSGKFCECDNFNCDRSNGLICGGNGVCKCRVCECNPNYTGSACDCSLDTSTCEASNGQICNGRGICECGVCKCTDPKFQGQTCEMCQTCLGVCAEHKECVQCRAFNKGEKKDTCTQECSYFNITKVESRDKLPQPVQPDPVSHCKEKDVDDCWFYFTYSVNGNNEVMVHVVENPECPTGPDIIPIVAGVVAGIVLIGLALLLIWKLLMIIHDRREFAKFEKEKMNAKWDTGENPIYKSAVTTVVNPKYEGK
Sequence of Integrin beta-1 (Homo sapiens) + Integrin alpha-4 (Homo sapiens) (P13612 whole entry, looked up): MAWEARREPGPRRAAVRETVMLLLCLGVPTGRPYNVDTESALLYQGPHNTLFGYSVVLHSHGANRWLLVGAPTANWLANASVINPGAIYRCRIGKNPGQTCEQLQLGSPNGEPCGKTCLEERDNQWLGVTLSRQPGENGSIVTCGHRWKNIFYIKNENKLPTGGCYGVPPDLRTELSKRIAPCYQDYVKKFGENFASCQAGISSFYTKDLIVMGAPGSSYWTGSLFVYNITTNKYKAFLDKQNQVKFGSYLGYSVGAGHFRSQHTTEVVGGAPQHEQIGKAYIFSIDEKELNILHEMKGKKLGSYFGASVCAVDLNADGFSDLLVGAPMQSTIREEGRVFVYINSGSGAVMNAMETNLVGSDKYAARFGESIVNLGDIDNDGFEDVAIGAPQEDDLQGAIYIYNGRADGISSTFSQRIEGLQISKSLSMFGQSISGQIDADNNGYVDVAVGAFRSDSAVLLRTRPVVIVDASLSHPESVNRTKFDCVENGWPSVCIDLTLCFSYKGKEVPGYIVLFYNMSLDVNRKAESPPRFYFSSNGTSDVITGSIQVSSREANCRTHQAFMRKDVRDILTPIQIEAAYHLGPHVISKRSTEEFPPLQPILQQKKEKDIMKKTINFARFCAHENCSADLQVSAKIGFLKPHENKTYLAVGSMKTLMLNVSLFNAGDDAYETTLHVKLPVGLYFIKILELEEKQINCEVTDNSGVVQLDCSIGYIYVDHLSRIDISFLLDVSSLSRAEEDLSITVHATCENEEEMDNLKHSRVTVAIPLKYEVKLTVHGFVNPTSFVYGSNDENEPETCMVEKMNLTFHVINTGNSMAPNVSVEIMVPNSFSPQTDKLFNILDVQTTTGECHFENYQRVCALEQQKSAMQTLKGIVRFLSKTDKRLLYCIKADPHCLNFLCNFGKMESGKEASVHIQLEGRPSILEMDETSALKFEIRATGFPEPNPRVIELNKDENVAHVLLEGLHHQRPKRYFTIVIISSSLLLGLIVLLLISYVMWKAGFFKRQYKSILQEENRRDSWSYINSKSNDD
Sequence of AP-2 complex subunit beta (Homo sapiens) (P63010 whole entry, looked up, the tested form may be a part, one chain of several): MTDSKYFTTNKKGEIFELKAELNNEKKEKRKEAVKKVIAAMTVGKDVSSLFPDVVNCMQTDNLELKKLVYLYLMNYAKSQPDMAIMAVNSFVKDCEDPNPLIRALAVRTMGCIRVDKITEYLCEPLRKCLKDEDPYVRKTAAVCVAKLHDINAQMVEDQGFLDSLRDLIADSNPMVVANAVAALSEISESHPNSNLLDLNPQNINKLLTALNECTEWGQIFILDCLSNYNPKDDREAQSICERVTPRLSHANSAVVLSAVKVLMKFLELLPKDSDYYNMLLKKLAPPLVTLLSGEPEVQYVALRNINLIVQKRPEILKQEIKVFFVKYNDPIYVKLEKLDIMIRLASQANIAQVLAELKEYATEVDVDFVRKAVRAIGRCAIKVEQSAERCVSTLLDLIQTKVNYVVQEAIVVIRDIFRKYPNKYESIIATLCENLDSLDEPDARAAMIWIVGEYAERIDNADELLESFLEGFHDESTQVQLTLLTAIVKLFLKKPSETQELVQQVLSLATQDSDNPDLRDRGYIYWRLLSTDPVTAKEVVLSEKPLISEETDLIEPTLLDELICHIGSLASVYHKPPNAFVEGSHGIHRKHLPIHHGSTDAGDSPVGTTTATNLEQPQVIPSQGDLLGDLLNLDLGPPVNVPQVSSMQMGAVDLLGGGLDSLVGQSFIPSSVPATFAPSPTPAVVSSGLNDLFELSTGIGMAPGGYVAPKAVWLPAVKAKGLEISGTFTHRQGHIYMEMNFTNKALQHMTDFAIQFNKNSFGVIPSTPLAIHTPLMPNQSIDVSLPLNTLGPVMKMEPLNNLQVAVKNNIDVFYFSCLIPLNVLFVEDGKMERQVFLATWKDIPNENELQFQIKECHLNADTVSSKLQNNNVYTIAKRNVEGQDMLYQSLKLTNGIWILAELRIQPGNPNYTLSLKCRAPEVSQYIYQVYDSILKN

In general, inhibition refers to the change of the read-out against control, counted positive when it falls. In the case of `Cc1csc(N)n1`, the percent of DMSO control GFP in [1] was 101% (inactive). Also, the GFP response vs DMSO was 105% (inactive) in experiment [2] and 86.9% (inactive) in experiment [4]. Further, the percent response of DMSO control in experiment [3] was 114% (inactive). The GFP response, % of DMSO in [5] is 101% (inactive). The molecule further displayed a double positive events in experiment [6] of 69.2%. Further, in experiment [6], the vesicle binding response was 201% (inactive). The inhibition in experiment [7] was -7.12% (inactive); in experiment [11], 5.92% (inactive); in experiment [15] it was 12% (inactive). Further, the superoxide response (% of plate) in experiment [8] is 87% (inactive). Moreover, the aptamer binding inhibition in experiment [9] was -1% (inactive). Moreover, the figures for the response in experiment [10] and in experiment [12] were 4.23% (inactive) and -1.8% (inactive), respectively. The binding (% of control) in experiment [13] is 105% (inactive). Also, the efflux inhibition (fraction of control) in experiment [14] is -0.31 (inactive). In [16], the differentiation response was 9.01% (inactive).
`Fc1ccc(-n2cc(CNCCc3ccccn3)c(-c3ccccc3Cl)n2)cc1`: in experiment [1], the percent of DMSO control GFP was 106% (inactive). For the same molecule, the GFP response vs DMSO in [2] was 102% (inactive); in [4], 106% (inactive). In addition, the percent response of DMSO control in experiment [3] was 97.7% (inactive). Further, the GFP response, % of DMSO in [5] is 107% (inactive). Further, the double positive events in [6] was determined as 63.8%. Besides, the vesicle binding response in experiment [6] was 91.8% (inactive). Besides, the inhibition in experiment [7] is 15.9% (inactive); in experiment [11] it was 1.4% (inactive); in experiment [15] it was -2% (inactive). In addition, the superoxide response (% of plate) in [8] was 98.4% (inactive). Further, in experiment [9], the aptamer binding inhibition was -3% (inactive). For the same molecule, the response is -23.3% (inactive) in experiment [10] and -7.11% (inactive) in [12]. In addition, the binding (% of control) in [13] was 110% (inactive). Besides, the efflux inhibition (fraction of control) in [14] is -0.17 (inactive). Moreover, the differentiation response in [16] is -7.94% (inactive).
Regarding `CSCCC(NC(C)=O)C(=O)Oc1ccc2c3c(c(=O)oc2c1)CCCC3` (stereo not given), the percent of DMSO control GFP in [1] was 102% (inactive). The GFP response vs DMSO in experiment [2] is 101% (inactive); in [4], 99.9% (inactive). The percent response of DMSO control in experiment [3] was 105% (inactive). In addition, the GFP response, % of DMSO in experiment [5] is 100% (inactive). The double positive events in experiment [6] turned out to be 61.1%. For the same molecule, the vesicle binding response in experiment [6] was 56% (inactive). The results for the inhibition in experiment [7], in experiment [11] and in experiment [15] were 3.7% (inactive), 17.4% (inactive) and 11% (inactive), respectively. Moreover, the superoxide response (% of plate) in experiment [8] is 102% (inactive). Further, the aptamer binding inhibition in [9] is 4% (inactive). The response is -6.44% (inactive) in experiment [10] and -2.62% (inactive) in experiment [12]. The binding (% of control) in [13] is 93.2% (inactive). For the same molecule, in experiment [14], the efflux inhibition (fraction of control) is -0.01 (inactive). The differentiation response in [16] is 0.24% (inactive).
Consider `CC(=O)N1c2ccccc2C(C)=CC1(C)C`, for which the percent of DMSO control GFP in experiment [1] is 101% (inactive). Moreover, the figures for the GFP response vs DMSO in experiment [2] and in [4] were 107% (inactive) and 104% (inactive), respectively. In [3], the percent response of DMSO control is 98.3% (inactive). Further, the GFP response, % of DMSO in experiment [5] was 125% (inactive). This molecule came in with a double positive events in experiment [6] of 64.4%. Besides, the vesicle binding response in [6] was 199% (inactive). In addition, the figures for the inhibition in experiment [7], in [11] and in experiment [15] were -17.3% (inactive), -16.5% (inactive) and 2% (inactive), respectively. The superoxide response (% of plate) in experiment [8] is 112% (inactive). For the same molecule, the aptamer binding inhibition in experiment [9] is 2% (inactive). For the same molecule, the response in experiment [10] is -23.5% (inactive); in [12] it was -0.45% (inactive). In experiment [13], the binding (% of control) was 109% (inactive). For the same molecule, in [14], the efflux inhibition (fraction of control) was -0.04 (inactive). In experiment [16], the differentiation response was -1.05% (inactive).
Take `COc1cccc(-n2cc(CNCc3c(C(=O)N(C)C)nc4ccc(Cl)cn34)cn2)c1`: in experiment [1], the percent of DMSO control GFP is 103% (inactive). The GFP response vs DMSO was 106% (inactive) in [2] and 90.1% (inactive) in experiment [4]. Besides, the percent response of DMSO control in [3] is 111% (inactive). Further, in experiment [5], the GFP response, % of DMSO is 99.9% (inactive). In experiment [6], this molecule showed a double positive events of 61.4%. Further, in experiment [6], the vesicle binding response is 171% (inactive). Besides, the inhibition is -4.6% (inactive) in [7], -5.56% (inactive) in experiment [11] and 19% (inactive) in experiment [15]. Also, the superoxide response (% of plate) in experiment [8] is 106% (inactive). In [9], the aptamer binding inhibition is 5% (inactive). The response in [10] is -6.24% (inactive); in [12], -0.56% (inactive). Besides, the binding (% of control) in experiment [13] was 98% (inactive). Further, the efflux inhibition (fraction of control) in experiment [14] was -0.26 (inactive). For the same molecule, the differentiation response in experiment [16] was 10% (inactive).

The record behind these values is PubChem BioAssay.
